Source: PubChem BioAssay
IL1B secr inh = qHTS for Inhibitors of Inflammasome Signaling: IL-1-beta AlphaLISA Primary Screen; actives 4.7% (n = 360,000); THP-1 LPS/ATP IL-1B secretion, AlphaLISA, 16 h; hits give low values; AID 743279, 2014; activity change, % at 57.5 µM; in the data active means activity change below about -50%; inconclusive means mostly about -30% to -49%
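THP-1 cells pretreated 1 hr with compounds (up to 57.5 uM final), then stimulated with LPS (250 ng/mL final) plus ATP (1.25 mM final); secreted IL-1B measured by AlphaLISA after 16 hr, decreased signal indicating inhibition.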
DT40 TDP1 CPT = qHTS for Inhibitors of human tyrosyl-DNA phosphodiesterase 1 (TDP1): qHTS in cells in presence of CPT. actives 12% (n = 420,000). Potency, µM (series often up to 46.2 µM), for inactives: top-dose activity change, negative = growth inhibition, most hits filed as inhibitors. AID 686979, 2013. chicken DT40 Tdp1-/-;hTDP1 cells + 20 nM CPT, ATP luminescence, 48 h; further: potency means the concentration at half of the fitted maximal effect; nearly all actives have a fitted effect of over 55% in size
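Chicken DT40 Tdp1-/- cells complemented with human TDP1, 400 cells/well, exposed to compounds plus 20 nM camptothecin for at least 48 h at 37 C; viability read as ATP content by CellTiter-Glo luminescence.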
HT1080-NT tox = qHTS for induction of synthetic lethality in tumor cells producing 2HG: qHTS for the HT-1080-NT fibrosarcoma cell line; AID 686970, 2013; actives 1.6% (n = 360,000); Potency, µM (doses to about 46.1 µM), for the others: at the highest dose activity, negative = less viability, hits mostly cytotoxic; HT-1080-NT fibrosarcoma viability, CellTiter-Glo ATP luminescence, 48 h;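 further: NT is the 2HG producing partner of a matched IDH1 knockdown line; potency means the concentration at half of the fitted maximal effect; 0% = DMSO-treated cells and -100% = media-only wells without cells; nearly all actives have a fitted effect of over 55% in size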
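Fibrosarcoma NT cells, 750 per well in 5% FBS RPMI, were exposed to compound for 48 hours. Viability: CellTiter-Glo luminescence.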
TDP1 cell noCPT = qHTS for Inhibitors of human tyrosyl-DNA phosphodiesterase 1 (TDP1): qHTS in cells in absence of CPT; DT40 Tdp1-/- hTDP1 cells, no CPT, ATP luminescence, 48 h; Potency, µM (top dose mostly 46.2 µM), for inactives: top-dose activity change, negative = growth inhibition, actives largely listed as inhibitors; actives 15% (n = 420,000); AID 686978, 2013; further: potency means the concentration at half of the fitted maximal effect; nearly all actives have a fitted effect of over 55% in size
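Luminescent ATP content (CellTiter-Glo) served as the growth readout. Knockout chicken DT40 cells expressing human TDP1 were exposed to compounds without camptothecin for a minimum 48 hr at 37 °C.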
ELG1 repair inh = qHTS screen for small molecules that inhibit ELG1-dependent DNA repair in human embryonic kidney (HEK293T) cells expressing luciferase-tagged ELG1 | actives 2.3% (n = 330,000) | HEK293T ELG1-luciferase reporter, luminescence, 16 h; DNA damage induced by 5-fluorouridine | AID 504467, 2011 | Potency, µM (highest dose often 46.1 µM), for the others: at the top dose activity change, negative = inhibition, hits mostly inhibitors; further: potency means the concentration at half of the fitted maximal effect; nearly all actives have a fitted effect of over 55% in size
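HEK293T cells expressing luciferase-tagged ELG1 (2,000/well) received 5-Fluorouridine plus compound or DMSO for 16 hr at 37 °C. Luciferase was read by ONE-Glo luminescence after 30 min at room temperature.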
HT1080 IDH1KD tx = qHTS for induction of synthetic lethality in tumor cells producing 2HG: qHTS for the HT-1080-IDH1KD cell line. HT-1080 IDH1 knockdown viability, ATP luminescence, 48 h. Potency, µM (highest dose often 46.1 µM), for the others: at the top dose activity, negative = toxicity, most hits filed as cytotoxic. actives 2% (n = 360,000). AID 686971, 2013;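 further: potency means the concentration at half of the fitted maximal effect; 0% = DMSO wells and -100% = cell-free medium wells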
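In this qHTS, HT-1080 cells depleted of IDH1 are exposed for 48 h at 37 °C to compound titrations. Toxicity is scored from CellTiter-Glo luminescence, with DMSO as full viability and medium alone as none.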
An asterisk follows results filed as active; ? = inconclusive; · = no result shown; [ ] = dose if it differs, or a comment. Only some compounds are listed: those with a hit (about 19% of all), similar ones and a draw of the others. Unless noted, the call rests on the fitted dose curve; in most records, active means well fitted curve in the direction sought with a large enough effect; inconclusive means small, poorly fitted or top-dose-only effect, or another doubt; inactive means no such curve, though single readings can be large; an effect the other way counts as inactive or inconclusive. Unless noted, on the % scale 0 is the no-effect control and ±100 the full control effect.

SMILES	IL1B secr inh	DT40 TDP1 CPT	HT1080-NT tox	TDP1 cell noCPT	ELG1 repair inh	HT1080 IDH1KD tx
CCCCN(CCCC)CCCNC(=O)c1cc(-c2ccc(Cl)s2)nc2ccccc12	·	13µM*	·	15µM*	·	·
Cc1cc(-n2c(C)nc3ccccc3c2=O)ccc1NC(=O)c1ccccc1[N+](=O)[O-]	·	18µM*	·	16µM*	·	·
COCCNc1nc(Cl)c(C#N)s1	19	-1%	12%	-5%	-18%	-8%
O=C(COc1ccc(F)cc1Br)NCCCN1CCCC1=O	-4	-20%	-4%	18%	13%	-2%
COC(=O)c1c(NC(=O)Cc2ccccc2)sc2c1CCN(C(C)C)C2	?	?	-15%	?	-2%	-5%
COc1ccc(S(=O)(=O)N2CCCCCC2)cc1C(=O)N1CCN(c2ccccc2C)CC1	-1	?	-2%	21µM*	?	-15%
CC(C)(Oc1ccc(Cl)cc1)C(=O)N(Cc1ccccc1)c1ccccn1	0	?	5%	18µM*	-12%	5%
CCc1ccc(CNC(=O)c2ccc3nc(SCc4ccc(F)cc4)n(C)c3c2)cc1	·	15µM*	·	21µM*	·	·
COc1ccc(/C=C/c2cccc[n+]2C)c(O)c1	-13	?	8%	18µM*	-15%	5%
CN1CCN(c2ccc(-c3ccc4ccccc4n3)cc2)CC1	-65*	?	?	18µM*	?	?
COc1ccc2cc3c(N)nn(C(=O)c4cccc([N+](=O)[O-])c4)c3nc2c1	-11	?	-1%	?	2.3µM*	1%
O=C(NCC(c1cccs1)N1CCOCC1)c1cccc(S(=O)(=O)Nc2ccc(F)cc2)c1 (stereo not drawn)	38	?	1%	?	·	3%
CC(C)(C)OC(=O)C[C@@H]1C/C=C\C[C@H](CC(=O)N(CCO)Cc2ccccc2)C(=O)N2CCC[C@H]2COC1=O	-2	?	1%	?	?	2%
CCN(c1ccccc1)S(=O)(=O)c1ccc(OC)c(NC(=O)Cc2ccc(F)cc2)c1	?	?	-3%	18µM*	-18%	-11%
Cc1c(Cl)cccc1NC(=O)CCn1cnnn1	·	-16%	·	0%	·	·
O=C(N/N=C/c1cn(-c2ccccc2)nc1-c1cc2ccccc2o1)c1cccnc1	-222*	3.3µM*	11%	5.2µM*	?	0%
O=C(NNC(=S)NC(=O)c1ccccc1[N+](=O)[O-])c1ccccc1[N+](=O)[O-]	-18	-2%	2%	-4%	18%	4%
COc1ccccc1OCCN(C#N)c1nc(N(C)C)nc(N(C)C)n1	-77*	21µM*	5%	?	?	2%
CC(OC(=O)CCCC(=O)Nc1ccccc1)C(=O)c1ccccc1 (stereo not drawn)	8	?	13%	?	3%	2%
C[C@]12c3[nH]c4ccccc4c3CCN1C(=O)C(CC(=O)NCCCn1ccnc1)C[C@@H]2C(=O)N1CCCCC1 (stereo partly drawn)	-5	-12%	2%	-8%	12%	1%
CCOc1ccc2[nH]c(=O)c(CN(Cc3nnnn3Cc3ccco3)C3CCCCC3)cc2c1	-20	?	-6%	12µM*	10µM*	-9%
CCC/C=C1/CCCOC(C(=O)NCc2ccc(C)o2)(C(F)(F)F)C1 (stereo not drawn)	-63*	7.3µM*	?	10µM*	0%	-4%
Cc1ccc(-c2nnc(N3CCCCC3)c3ccccc23)cc1S(=O)(=O)N(C)C	-57*	23µM*	11%	?	-11%	3%
CCn1cnc2cc(NCc3ccc(Br)cc3)ccc21	?	-27%	-13%	?	?	-9%
CCOc1ccc(S(=O)(=O)N(CC(=O)Nc2ccc(OC)c(Cl)c2)c2ccccc2)cc1	·	-19%	·	-19%	·	·
SMILES	IL1B secr inh	DT40 TDP1 CPT	HT1080-NT tox	TDP1 cell noCPT	ELG1 repair inh	HT1080 IDH1KD tx
COCCn1c(C)cc(/C=C2/SC(=O)N(CC(=O)N3CCCC3)C2=O)c1C	10	14%	10%	1%	20%	5%
COc1ccc(/C=N/NC(=O)c2ccccc2Cl)cc1CSc1nc2ccccc2s1	50	5.8µM*	4.5µM*	4.6µM*	-1%	?
COc1ccc(-c2cc(C(=O)Nc3ccc(C(N)=O)cc3)c3ccccc3n2)cc1OC	0	?	?	5.8µM*	?	?
COc1ccc(C(=O)N2CCC3(CCCN(Cc4ccccc4OC)C3)CC2)cc1	·	0%	·	-15%	·	·
Cc1cccc(-c2c3c(=O)n(C)c(=O)n(C)c3cn2C2CCCCC2)c1	-1	?	-12%	16µM*	?	-1%
O=C(CN(C(=O)C1CSC(=O)C1)c1cccc(F)c1)NCc1ccc2c(c1)OCO2 (stereo not drawn)	-16	1%	-1%	-22%	-6%	-1%
Cc1cc(N)cc(C)c1-c1c(Br)cc(N)cc1Br	14	13µM*	?	18µM*	·	?
COCCNC(=O)CSc1nc2cc3c(cc2c(=O)n1CCCCCC(=O)NCCc1ccc(OC)c(OC)c1)OCO3	·	9%	·	-10%	·	·
CC(=O)c1cccc(N(CC(=O)Nc2ccccc2C(=O)N2CCCC2)S(C)(=O)=O)c1	-1	9%	0%	18%	10%	14%
COc1cccc(C2=NN(C(=O)c3ccccc3)C(O)(C(F)(F)F)C2)c1 (stereo not drawn)	-10	16µM*	-6%	21µM*	-10%	-15%
Cc1ccc(Nc2ccc(N3CCN(C(=O)c4ccc([N+](=O)[O-])cc4Cl)CC3)nn2)cc1	·	21µM*	·	18µM*	·	·
O=C(CN1C(=O)/C(=C/c2ccccc2)SC1=S)N1CCN(CCc2ccccn2)CC1	8	8.2µM*	4%	12µM*	-23%	7%
CC(=O)Oc1ccc(OC(C)=O)c(SCCCCCN2CCOCC2)c1	0	?	?	3.7µM*	-18%	?
COCc1c(C(=O)Nc2ccc3nc(N4CCOCC4)sc3c2)oc2ccccc12	-17	15µM*	-32%	?	13µM*	-18%
Clc1cccc(OCCCN2CCCC2)c1Cl	-13	-25%	0%	?	-15%	-13%
COc1cc(/C=C(\C#N)C(=O)NC2CCCCC2C)ccc1OS(=O)(=O)c1ccc(C)cc1 (stereo not drawn)	-103*	?	?	16µM*	?	?
